Among the data in PubChem BioAssay AID488969 (Vanderbilt High Throughput Screening Facility, 2010) are z-score values, retold here.

Whole data set: some 110,000 compounds, median “z-score” near -0.1, cut for the highest 2% near 2. The entries come from a sample that favours the highest values as a whole. Activity calls are given as the source filed them.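 How the source made its calls: active means z-score in the third read window above 3 or below -3; inactive means the rest.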

In the test the target is Metabotropic glutamate receptor 8 (Rattus norvegicus) (UniProt P70579). The experiment in a line: mGluR8 Gi/Go-coupled signaling modulation – cell-based, rat, thallium flux, HTS, primary screen (AID 488969). The conditions noted are these: HEK293 rat mGluR8, GIRK (G protein-gated inwardly rectifying potassium channel) thallium flux, FluoZin2; at 10 µM; stronger effect = higher value; submaximal glutamate (EC20) added with thallium.
Metabotropic glutamate receptor 8 (Rattus norvegicus), sequence (P70579 whole entry, looked up): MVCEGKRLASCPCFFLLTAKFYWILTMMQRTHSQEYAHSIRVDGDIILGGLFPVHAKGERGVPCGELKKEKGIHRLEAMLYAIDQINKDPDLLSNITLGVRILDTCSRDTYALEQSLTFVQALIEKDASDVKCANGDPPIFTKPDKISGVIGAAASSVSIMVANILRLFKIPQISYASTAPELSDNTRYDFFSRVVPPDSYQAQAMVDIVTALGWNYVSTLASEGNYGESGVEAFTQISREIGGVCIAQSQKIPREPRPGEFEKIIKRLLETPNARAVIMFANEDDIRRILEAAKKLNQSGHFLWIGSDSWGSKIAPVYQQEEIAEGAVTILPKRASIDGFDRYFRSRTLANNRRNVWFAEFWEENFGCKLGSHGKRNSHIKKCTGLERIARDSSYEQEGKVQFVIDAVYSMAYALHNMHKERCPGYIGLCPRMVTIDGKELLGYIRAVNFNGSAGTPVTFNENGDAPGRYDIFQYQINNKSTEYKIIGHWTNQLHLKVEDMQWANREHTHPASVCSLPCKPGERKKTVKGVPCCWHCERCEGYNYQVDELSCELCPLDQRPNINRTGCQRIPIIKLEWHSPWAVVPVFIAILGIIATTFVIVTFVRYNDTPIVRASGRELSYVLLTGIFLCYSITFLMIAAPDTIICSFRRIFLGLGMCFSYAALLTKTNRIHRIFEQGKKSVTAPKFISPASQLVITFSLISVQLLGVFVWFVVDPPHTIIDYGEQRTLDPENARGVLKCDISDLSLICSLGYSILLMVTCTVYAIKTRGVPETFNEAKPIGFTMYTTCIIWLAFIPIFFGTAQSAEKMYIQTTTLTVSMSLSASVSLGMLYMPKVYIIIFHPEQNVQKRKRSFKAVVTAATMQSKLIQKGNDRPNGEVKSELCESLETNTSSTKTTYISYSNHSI
The molecule `CCc1cccc(OCC(=O)Nc2ccc(S(=O)(=O)Nc3onc(C)c3C)cc2)c1` gave a z-score of -0.0589.
Then `O=C1c2cccc3cccc(c23)C(=O)N1c1ccc2ncccc2c1`, with -0.261; and `CC(C)CCNC(=O)CSc1nc2ccsc2c(=O)n1NC(=O)c1ccccc1`, with -0.0204; and `O=C1NCCCC1C(=O)N/N=C/c1ccccc1` (centres undefined), with 0.00752.
`O=C(NC1CC1)C1CCCN1S(=O)(=O)c1ccc2ccccc2c1` (centres undefined) registered a z-score of -0.112.
Then `COc1cccc2sc(Nc3nc(-c4cc5ccccc5oc4=O)cs3)nc12`, with 0.111; and `Cc1ccc(-c2noc(CCC(=O)NCCN3CCN(Cc4ccccc4)CC3)n2)cc1`, with -0.696.
Then `CC1CCCCC1NC(=S)Nc1ccc(SC(F)F)cc1` (centres undefined), with 5.08 (active); and `O=S(=O)(c1ccc(-c2nnc(SCc3nnc(-c4ccccc4)o3)o2)cc1)N1CCCC1`, with 3.72 (active).
Then `Fc1ccc(CN2C3=NCCCN3c3ccccc32)cc1`, with -0.37; and `c1cc2c3c(cccc3c1)C(N1CCCCCC1)=N2`, with 0.822; and `CCOC(=O)c1[nH]cnc1C(=O)NC1CCCCC1`, with -0.225.
In the case of `O=C(NC(=S)Nc1ccc(Cl)cn1)c1cccs1`, the z-score is 10.3 (active).
`CC1CCCCN1C(=O)CSc1nnc(-c2cccnc2)n1C1CCCCC1` (centres undefined) returned a z-score of 0.109.
Molecule `C=CCc1c(C)nc(C)nc1N/N=C/c1ccccc1O` yielded a z-score of 2.25.
`CCN(CC)S(=O)(=O)c1cc(C)c(C)cc1Br`: the z-score came to 0.329.
The same measure for `COc1ccc(-n2c(SCCC(=O)O)nnc2-c2ccncc2)cc1`: 0.658; for `COc1ccc(C)cc1NS(=O)(=O)c1ccc(Br)s1`: 0.369; for `CC1CC(C)CN(Cc2nc(N)nc(Nc3ccc4ccccc4c3)n2)C1` (centres undefined): 3.66 (active).
With `CC(=O)Nc1ccc(Oc2cc(C#N)c(C#N)cc2N2CCCCCC2)cc1`, the z-score turned out to be 1.3.
As to `Fc1ccc(NC(=S)Nc2cccc(Cl)c2)cc1`, the z-score was 1.26.
The same measure for `O=C(NCCN1CCOCC1)c1cc(Sc2ccccc2Cl)nc2ccccc12`: -1.39; for `CC(=O)c1cn(CC(=O)NCc2cccnc2)c2ccccc12`: 0.276; for `CC(=O)Nc1ccc(S(=O)(=O)NNC(=O)CCC(=O)Nc2cc(C)ccc2C)cc1`: -0.368.
The same measure for `O=S(=O)(Cc1cc(Cl)nc(-c2ccccc2)n1)c1ccccc1`: -0.303; for `O=C1NC(=Nc2ccccc2)S/C1=C\C=C\c1ccco1`: 0.075.
The same measure for `CCCc1ccc(OCC(O)CN2CCN(c3ccccc3)CC2)cc1` (centres undefined): -0.0136; for `C=CCSc1nc2sc3c(c2c(=O)n1CC=C)CCc1ccccc1-3`: -0.139; for `COc1cc2c(cc1NC(=O)COc1ccc3ccccc3c1)oc1ccccc12`: -0.183.
`Cc1cnc(NC(=O)CSc2nc3ccccc3c(=O)[nH]2)s1`: the z-score was determined as 2.14.
The same measure for `COc1ccc(OC)c(C2c3c(oc4ccccc4c3=O)C(=O)N2CCCN(C)C)c1` (centres undefined): -0.648; for `Cc1cccc(-c2noc(CCCC(=O)N3CCOCC3)n2)c1`: -0.139.
The same measure for `CC/C(=N\NC(=S)Nc1ccc(OC)cc1)c1ccc(OC(F)F)cc1`: 7.5 (active); for `CC(=O)Nc1cc2c(cc1NC(=O)Cn1nc(-c3ccccc3F)ccc1=O)OCCO2`: -0.0689; for `CC(C)(C)n1nc2c(c1NC(=O)c1ccco1)CS(=O)C2` (centres undefined): 0.0777.
The same measure for `Cn1c(=O)[nH]c(=O)c2c1nc(NCCCO)n2CCCc1ccccc1`: 0.0396; for `CCOC(=O)C1=NNC(C(=O)c2ccc(C)cc2)C1c1ccc(C)cc1` (centres undefined): -0.512; for `CCN(c1c(C)n(C)n(-c2ccccc2)c1=O)S(C)(=O)=O`: 0.17.
On to `FC(F)(F)c1cccc(NC(=S)NNC(=S)NCc2ccccc2)c1`, for which the z-score was -0.388.
The same measure for `O=C(Nc1ccccc1F)c1ccc(-n2cncn2)nc1`: -0.0684; for `Fc1ccc(C(c2nnnn2Cc2ccco2)N2CCN(C3CCCCC3)CC2)cc1` (centres undefined): 2.31.
Then `C=CCn1c(-c2ccc(OC)cc2)csc1=Nc1c(C)n(C)n(-c2ccccc2)c1=O`, with -0.422; and `CCCN1C/C(=C/c2ccc3c(c2)OCO3)C(=O)/C(=C/c2ccc3c(c2)OCO3)C1`, with -0.565; and `CN1CCN(Cc2cc(Cl)c3cccnc3c2OC(=O)c2cccs2)CC1`, with 0.273.
Then `O=c1oc2c(CN3CCOCC3)c(O)ccc2c2c1CCC2`, with 0.00993; and `Cc1cccc(Sc2ccc([N+](=O)[O-])cn2)c1`, with -1.63; and `COCCCNCCCOc1ccc(Cl)cc1Br`, with 3.75 (active).
With `COc1ccc2nc(N3C(=O)/C(=C/c4ccccc4)NC3=S)sc2c1`, the z-score was 11.9 (active).
Regarding `COC(=O)c1c(NS(=O)(=O)Cc2ccccc2)sc2c1CCCC2`, the z-score is 17 (active).
The same measure for `CCNC(=S)NNC(=O)c1csc2c1CCC(C)C2` (centres undefined): 0.0328; for `C=CCn1c(COc2ccc(Cl)cc2)nnc1SCC(=O)N/N=C/c1cccc(O)c1`: -0.279.
Regarding `CN(C)c1ccnc(NCc2ccccc2)c1C#N`, the z-score worked out at -0.278.
Then `COc1ccc(/C=C(/C(=O)c2ccc(Cl)cc2Cl)n2cncn2)cc1`, with 0.0171.
The same measure for `Cc1cccc(-n2c(C)cc(/C=N/O)c2C)c1`: -0.205.
With `CCNC(=S)NNC(=O)c1csc(CC)c1`, the z-score was -0.163.
The same measure for `CC1CC(C)CN(c2ncnc3c2cnn3Cc2ccc(Cl)cc2)C1` (centres undefined): -0.714; for `O=C(O)c1cc2c(ccc3ccccc32)[nH]1`: -0.467.
The molecule `c1ccc2nc3c(cc2c1)CCCCCC3` came in with a z-score of -0.0331.
Then `Cc1oc(-c2ccc(Cl)cc2)nc1CN1CCC(C(=O)N2CCN(Cc3ccccc3)CC2)CC1`, with 0.0945; and `C=CCC(NCc1ccccc1)c1ccco1` (centres undefined), with 2.42.
Then `O=C(Nc1ccncc1)Nc1ccccn1`, with -0.133.
Then `COc1cccc(C(=O)CSc2nnc(-c3cc(OC)cc(OC)c3)o2)c1`, with 0.263; and `C=CCn1c(SCC(=O)Nc2sccc2C(N)=O)nc2sc(CC)cc2c1=O`, with -1.15.
The molecule `Cc1occc1C(=O)N=Nc1c(O)[nH]c2ccc(Br)cc12` registered a z-score of -0.135.
The same measure for `CCOc1ccc(N(CC(=O)N2CC=C(c3ccccc3)CC2)S(=O)(=O)c2c(C)noc2C)cc1`: -0.285.
Consider `CCOC(=O)c1c(C)[nH]c(C(=O)COC(=O)/C=C/c2ccc3c(c2)OCO3)c1C`, for which the z-score was determined as 0.00271.
In the case of `Cc1noc(C)c1C(=O)N1CCc2ccccc2C1`, the z-score is 1.98.
The same measure for `CN1C(=O)COc2ccc(C(=O)c3oc4ccccc4c3-c3cnc4c(c3)COc3ccccc3-4)cc21`: -0.142; for `COc1ccc(/C(C)=N/NC(=O)c2ccc(CSc3cccc4cccnc34)cc2)cc1OC`: -0.51.
The same measure for `CCCCn1c(-c2cccnc2)n[nH]c1=S`: -0.106.
With `Cc1cc(C)nc(/N=C(\N)Nc2ccc([N+](=O)[O-])cc2)n1`, the z-score stood at -0.477.
Regarding `O=C(CCCSc1nc2ccccc2[nH]1)NCc1ccc(Cl)cc1`, the z-score came to -0.328.
For the molecule `Cc1ccc(S(=O)(=O)/N=S(/C)c2ccccc2)cc1` (centres undefined), the z-score was 0.693.
Consider `CCCCCC(=O)NC(=S)Nc1ccc(N2CCCCC2)c(Cl)c1`, for which the z-score is -0.183.
For `CCOc1cc2[nH]c(=S)n(CCN3CCC(C)CC3)c(=O)c2cc1OCC`, the z-score worked out at 0.809.
Then `COc1ccc(NC(=O)c2cccc(F)c2)cc1Cl`, with -0.393.
The same measure for `COc1ccc2c(c1)CC/C(=C\c1ccc(OC)c(Cn3cccn3)c1)C2=O`: -0.628.
Then `COc1cc(OC)cc(C(=O)NC(=S)NNC(=O)Cc2cccs2)c1`, with 2.21.
The molecule `S=c1[nH]nc(Cc2sc(-c3ccccc3)nc2-c2ccccc2)o1` gave a z-score of 0.186.
As to `Cc1ccc(-c2cc(-c3cccs3)[nH]n2)c(O)c1`, the z-score amounted to 2.77.
Then `Cn1c(SCc2nc(-c3ccc(Cl)cc3)no2)nnc1-c1ccco1`, with 0.0893.
For the molecule `CC1CCN(C(=S)NC2CCCCC2)CC1`, the z-score turned out to be -0.176.
`CCOc1ccc2c(c1)-c1c(ssc1=S)C(C)(C)N2C`: the z-score was found to be -0.11.
Turning to `O=C(c1ccc(Cl)c([N+](=O)[O-])c1)N1CCN(c2ccccn2)CC1`, the z-score was determined as -0.0404.
`COc1ccc(C2/C(=C(\O)c3ccc(OC)c(Cl)c3)C(=O)C(=O)N2CCN(C)C)cc1` (centres undefined) returned a z-score of -0.505.
Then `CCNC(=S)NNC(=O)c1ccccc1Cl`, with -0.211.
For `Cc1[nH]c2ccccc2c1CN1CCc2ccccc2C1`, the z-score was 3.72 (active).
The same measure for `Cc1cc(=O)oc(C)c1C(=O)OCC(=O)c1ccc2ccccc2c1`: -0.249.
As for `Cc1c(NC(=O)c2cnn3c(C(F)(F)F)cc(-c4ccco4)nc23)c(=O)n(-c2ccccc2)n1C`, the z-score turned out to be 0.95.
The same measure for `CC1(C)CC(=O)C2=C(C1)OC1=C(C(=O)CC(C)(C)C1)C2(C)C`: -0.182.
In turn, `Cc1nc2cc(C(=O)OCC(=O)Nc3ccc(C#N)cc3)ccc2n1-c1ccccc1` gave a z-score of -0.0383.
Then `OC1CCN(c2c3c(nc4cc(-c5ccc(Cl)cc5)nn24)CCC3)CC1`, with -0.738; and `CCNC(=S)N/N=C(\C)c1ccc(N2CCOCC2)cc1`, with 0.245.
Then `C=CCN(CC=C)C(=S)Nc1ccccc1`, with -0.0866; and `Cn1c(Cc2csc(N)n2)nnc1SCC(=O)NCc1ccccc1`, with 0.898.
The molecule `COCCNC(=S)NNC(=O)c1ccco1` had a z-score of 0.195.
Then `CC1CCN(CCn2c(=S)[nH]c3ncccc3c2=O)CC1`, with 4.47 (active); and `Cc1cccc(C)c1NC(=O)CSc1nc(COc2ccccc2)nc2ccccc12`, with 0.755.
Then `Cc1ccccc1C(=O)Nc1nnc(-c2ccc(F)cc2)o1`, with -0.035.
In turn, `CCCC(=O)NCc1ccc2c(c1)cc(C)n2C` returned a z-score of -0.371.
Turning to `CCOc1ccc(OCC)c(-c2c(=O)n(OCc3ccccc3Br)c3ccccc3[n+]2[O-])c1`, the z-score came out at 1.8.
The same measure for `CCOC(=O)c1cc2c(ccn2C)n1CC(=O)N(Cc1ccccc1)c1ccc(F)cc1`: 1.2; for `CC(C)(C)c1ccc(C(=O)NNC(=O)C(=O)N2CCCCC2)cc1`: 0.478.
Then `O=C(NC(=S)Nc1nc2c(ccc3ccccc32)s1)c1cccs1`, with 2.78; and `Cn1c(=O)[nH]c(=O)c2c1nc(NC1CCCCC1)n2Cc1ccccc1`, with 0.331; and `O=C(NC(=S)Nc1ccc(Oc2ccc(Cl)cc2)cc1)c1ccccc1`, with 3.94 (active).
Then `COc1ccc(S(=O)(=O)N2CCCCC2)cc1NC(=O)c1ccc2ccccc2n1`, with -0.376; and `Cc1ccccc1C1C(C#N)=C2NC(=O)c3c(sc4c3CCCCC4)N2C2=C1C(=O)CC(C)(C)C2` (centres undefined), with 1.56.
For `COC(=O)CSc1nc2ccccc2o1`, the z-score is -0.541.
Then `O=C1CN(C(=O)CSc2nc3ccccc3n2CCc2ccccc2)c2ccccc2N1`, with -0.346.
Regarding `Cc1ccc(OC(=O)CCc2c(C)nc3ncnn3c2C)cc1`, the z-score was -0.382.
The same measure for `O=C(OCc1ccccc1)Oc1cncc(C(=O)O)c1`: 2.64; for `Oc1ccc(CNc2ccccc2)c2cccnc12`: 0.0879; for `COc1ccc(-c2nc(C)ncc2-c2csc(C)n2)c(O)c1`: -0.348.
